Measurements: ChEMBL document CHEMBL2218924, “A broad activity screen in support of a chemogenomic map for kinase signalling research and drug discovery” (Biochem J, 2013)

Each compound was assayed against T1, Serine/threonine-protein kinase Nek2 (Homo sapiens) (UniProt P51955). Settings: at 1 µM.
T1 sequence (whole entry): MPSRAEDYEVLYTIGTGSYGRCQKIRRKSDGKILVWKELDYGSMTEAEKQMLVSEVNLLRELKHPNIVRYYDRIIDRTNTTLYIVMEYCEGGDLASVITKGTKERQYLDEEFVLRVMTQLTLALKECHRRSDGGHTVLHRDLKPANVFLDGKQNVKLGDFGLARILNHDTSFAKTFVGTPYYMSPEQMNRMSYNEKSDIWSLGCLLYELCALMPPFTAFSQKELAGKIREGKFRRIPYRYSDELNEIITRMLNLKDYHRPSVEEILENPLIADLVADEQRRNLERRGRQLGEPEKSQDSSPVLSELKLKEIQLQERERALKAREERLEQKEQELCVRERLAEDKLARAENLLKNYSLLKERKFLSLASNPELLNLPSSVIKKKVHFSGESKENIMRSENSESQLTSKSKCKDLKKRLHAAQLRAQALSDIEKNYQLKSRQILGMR
`CO[C@H]1C[C@@H]2CC[C@@H](C)[C@@](O)(O2)C(=O)C(=O)N2CCCC[C@H]2C(=O)O[C@H]([C@H](C)C[C@@H]2CC[C@@H](O)[C@H](OC)C2)CC(=O)[C@H](C)/C=C(\C)[C@@H](O)[C@@H](OC)C(=O)[C@H](C)C[C@H](C)/C=C/C=C/C=C/1C` was tested, and the residual activity was 83%. `Nc1nc(Nc2ccc(S(N)(=O)=O)cc2)nn1C(=S)Nc1c(F)cccc1F` was tested, and the residual activity was 91%. `O=C1NC(=O)/C(=C\c2ccc3nccnc3c2)S1` was tested, and the residual activity was 88%. In the case of `COc1ccc(CNc2nc(N(CCO)CCO)nc3c2ncn3C(C)C)cc1`, the residual activity is reported as 90%. `COc1ccc(C(=O)Nc2sc3c(c2C(N)=O)CCCC3)cc1OC` was tested, and the residual activity was 80%. `O=C(Nc1cccc(Nc2cc(Nc3cccc(C(F)(F)F)c3)ncn2)c1)C1CC1` was tested, and the residual activity was 73%. Compound `Oc1ccc(Nc2nc(-c3ccc(Cl)cc3)cs2)cc1` has a residual activity of 116%. Work on `COc1ccc(OC)c2c(=S)c3ccccc3[nH]c12` yielded a residual activity of 98%. For `O=C1Nc2cc(Br)ccc2/C1=C1/Nc2ccccc2/C1=N\O`, the residual activity was 89%. In the case of `Nc1cccc(-c2cc3c(Oc4cccc(O)c4)ncnc3[nH]2)c1`, the residual activity is reported as 97%. In the case of `Oc1n[nH]c2nnc(-c3c(-c4ccccc4)nn4ccccc34)cc12`, the residual activity is reported as 95%. For `COc1cccc(-c2cc(=O)c3ccccc3o2)c1N`, the residual activity was 98%. `Cc1nc2cc3nc(-c4cccs4)cnc3cc2n1C` was tested, and the residual activity was 87%. `O=Nc1c(-c2c(O)[nH]c3ccccc23)[nH]c2ccccc12` showed a residual activity of 93%. Compound `O=C1c2ccccc2-[n+]2ccc3c([nH]c4ccccc43)c21` has a residual activity of 90%. In the case of `CNc1cc2c(Nc3cccc(Br)c3)ncnc2cn1`, the residual activity is reported as 78%.
